Measurements taken from PubChem BioAssay (NCATS).
Values without a mark were called inactive. Results filed as inconclusive are left out. Entries that show only a call come without a potency. The source made the active and inactive calls. Unless noted, calls follow the shape of the dose curve; as a rule, active = well fitted curve in the direction sought with a large enough effect; inconclusive = small, poorly fitted or top-dose-only effect, or another doubt; inactive = no such curve, though single readings can be large; an effect the other way counts as inactive or inconclusive.

Columns and labels:
[1] = Cell Viability - BJ (AID 421; calls by dose curve;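 also: potency is read from the fitted curve at half-maximal effect; cells exposed to compound for 40 hours at 37 °C before readout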); settings: BJ fibroblast viability, qHTS
In short: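 Normal human BJ foreskin fibroblasts, 1500/well in complete medium, treated 40 hr at 37 °C. Cellular ATP by CellTiter-Glo luminescence; normalized to DMSO and 100 uM tamoxifen, AC50 from Hill fit.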

[2] = Cell Viability - HepG2 (AID 433; calls by dose curve;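 also: potency is read from the fitted curve at half-maximal effect; potency for ATP loss meaning cytotoxicity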); settings: qHTS
In short: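 Cytotoxicity is scored as loss of intracellular ATP in HepG2 cells exposed to compounds for 40 h. Concentration-response curves, normalized to DMSO and 100 uM tamoxifen, give AC50 values.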

[3] = Cell Viability - MRC5 (AID 434; calls by dose curve;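 also: potency is read from the fitted curve at half-maximal effect; cells exposed to compound for 40 hours at 37 °C; potency reflects cytotoxicity seen as loss of intracellular ATP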); settings: MRC5 lung fibroblast viability, qHTS
In short: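 AC50 values come from Hill-equation fits of intracellular ATP loss, measured by CellTiter-Glo luminescence. Normal lung fibroblasts (MRC5) had 40 hr compound treatment at 37 C, normalized between DMSO and 100 uM tamoxifen.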

[4] = Cell Viability - SK-N-SH (AID 435; calls by dose curve;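 also: potency is read from the fitted curve at half-maximal effect; compound exposure lasted 40 h at 37 °C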); settings: SK-N-SH neuroblastoma cell viability qHTS
In short: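 Cells seeded at 1500 per well and incubated 5 hr at 37 °C. Compound added, then 40 hr at 37 °C. CellTiter-Glo added, 20 min at room temperature, luminescence read.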

[5] = Cell Viability - N2a (AID 540); settings: N2a mouse neuroblastoma cell viability; activity change, negative = cytotoxicity: at 92.2 µM (top of the series);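 also: cells exposed to compound for 40 h at 37 °C; nearly all actives have a fitted effect of over 45% in size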
In short: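 In this qHTS cytotoxicity screen, ATP-dependent luciferase luminescence reports viable N2a cells after a 40 hr compound exposure in complete culture medium. Potencies are AC50 values from standard Hill equation fits.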

[6] = Cell Viability - NIH 3T3 (AID 541); settings: NIH 3T3 cell viability, qHTS; activity change, negative = cytotoxicity: at 92.2 µM (top of the series); also: potency is read from the fitted curve at half-maximal effect; nearly all actives have a fitted effect of over 25% in size
In short: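 In this cytotoxicity screen, acute toxicity is scored as an ATP drop measured by CellTiter-Glo in NIH 3T3 fibroblasts following a 40 hr, 37 °C incubation with compound.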

[7] = Cellular Toxicity (caspase-3) HepG2 (AID 654); settings: HepG2 caspase-3 activation, luminescence; series mostly up to 92.2 µM;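 also: cells exposed to compound for 16 hours before reading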
In short: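 Concentration-response AC50 values reflect caspase-3/7 induction in HepG2 cells after 16 hours of compound exposure, quantified by luminescence from liberated aminoluciferin and referenced to 100 uM tamoxifen as full stimulation.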

[8] = Cellular Toxicity (caspase-3) Jurkat (AID 655); settings: Jurkat caspase-3 activation, luminescence; caspase-3 activation: at 92.2 µM (top of the series), DMSO = 0%, tamoxifen = 100%;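 also: cells exposed to compound for 16 h at 37 °C before reading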
In short: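 Caspase 3/7 activation is scored as increased luminescence in Jurkat cells cultured with compound for 16 hours in complete medium. AC50 values come from Hill fits of qHTS concentration-response data normalized to DMSO and 100 uM tamoxifen controls.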

[9] = Cellular Toxicity (caspase-3) HUV-EC-C (AID 656); settings: HUV-EC-C cells, caspase-3 activation (apoptosis); series mostly up to 92.2 µM
In short: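 Read-out: luminescence proportional to caspase 3/7 activity, measured 20 min after adding Caspase-Glo 3/7 reagent. Cells (HUV-EC-C) had received compound for 16 hr at 37°C. Increases relative to DMSO and 100 uM tamoxifen gave concentration-response AC50 values.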

[10] = Cellular Toxicity (caspase-3) SHSY5Y (AID 657); settings: SH-SY5Y caspase-3 activation; series mostly up to 91.7 µM
In short: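 Cells plated and incubated 5 h at 37 °C, dosed over a concentration range, incubated 16 h, then given Caspase-Glo 3/7 reagent for 1 h at room temperature before luminescence reading. Staurosporine (10 uM) defined full stimulation.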

[11] = Cellular Toxicity (caspase-3) BJ (AID 658); settings: BJ fibroblasts, luminescence; Potency: caspase-3 activation; series mostly up to 91.7 µM
In short: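 Caspase-Glo 3/7 luminescence, read 1 hr after reagent at room temperature, in normal BJ fibroblasts exposed 16 hours at 37 °C. AC50 values from Hill-equation concentration-response, scaled between DMSO basal and 10 uM staurosporine as 100%.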

[12] = Cellular Toxicity (caspase-3) MRC-5 (AID 659); settings: MRC-5 cells, luminescence, normalized: DMSO 0%, 10 µM staurosporine 100%; series mostly up to 91.7 µM
In short: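 Luminescent Caspase-Glo 3/7 read-out (1 h, room temperature) after a 16 h, 37 °C compound exposure of MRC-5 lung fibroblasts at 1500 cells/well. Concentration-response AC50 from Hill equation; 0% DMSO, 100% 10 uM staurosporine.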

[13] = Cellular Toxicity (caspase-3) Mesangial (AID 660); settings: mesangial cells, normalized: DMSO 0%, 100 µM tamoxifen 100%; at 91.7 µM (top of the series);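 also: cells exposed to compound for 16 h before the caspase read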
In short: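 AC50 values come from Hill-equation fits of caspase 3/7 activation, measured as Caspase-Glo luminescence in human glomerular mesangial cells exposed to compound for 16 h at 37 °C; 100% set by 100 uM tamoxifen.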

[14] = Cellular Toxicity (caspase-3) H-4-II-E (AID 663); settings: H-4-II-E rat hepatoma; Potency: caspase-3 activation; caspase-3 activation: at 92.2 µM (top of the series), scaled: DMSO 0%, 100 µM tamoxifen 100%;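 also: cells exposed to compound for 16 hr before readout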
In short: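 Caspase 3/7 activation measured by luminescent aminoluciferin substrate cleavage after 16 hr compound treatment of H-4-II-E cells in complete medium. Increase normalized between DMSO (basal) and 100 uM tamoxifen (100%); Hill-equation AC50 from concentration-response.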

[15] = Cellular Toxicity (caspase-3) Hek293 (AID 664); settings: HEK293 caspase-3 activation, DMSO = 0%, 100 µM tamoxifen = 100%; at 92.2 µM (top of the series);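 also: cells exposed to compound for 16 h at 37 °C before readout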
In short: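 Apoptosis readout: Caspase-Glo 3/7 signal in human HEK293 cells following 16-hour compound incubation. Responses scaled between DMSO baseline and 100 uM tamoxifen.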

[16] = Cellular Toxicity (caspase-3) N2a (AID 665); settings: N2a cells, luminescence; Potency: caspase-3 activation; series mostly up to 92.2 µM;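 also: compound exposure lasted 16 h at 37 °C before readout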
In short: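 Concentration-response qHTS: compound-induced caspase-3/7 luminescence in N2a cells (16 h, 37 °C), relative to DMSO and 10 uM staurosporine controls; AC50 obtained using the standard Hill equation.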

[17] = Cellular Toxicity (caspase-3) NIH 3T3 (AID 666); settings: NIH 3T3 caspase-3 activation, apoptosis/toxicity; series mostly up to 92.2 µM
In short: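 Activity: caspase-3/7 induction, NIH 3T3 cells, 16 hr treatment at 37°C, luminescent Caspase-Glo detection; AC50 via Hill equation.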

[18] = Cellular Toxicity (caspase-3) Renal Proximal Tubule (AID 667); settings: renal proximal tubule cells, primary cells freshly taken from rat, solvent-only wells 0%, staurosporine 100%; series mostly up to 91.7 µM;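 also: cells exposed to compound for 16 hours at 37 °C before detection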
In short: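 In qHTS format, rat primary proximal tubule cells seeded at 1000 per well are exposed to compounds for 16 hours at 37 °C. An increase in Caspase-Glo 3/7 luminescence indicates caspase activation.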

[19] = biological target: Cytochrome P450 3A4 (Homo sapiens) (UniProt P08684); assay: qHTS Assay for Activators of Cytochrome P450 3A4 (AID 885); settings: recombinant CYP3A4, Luciferin-PPXE luminescence, 60 min; series mostly up to 57.1 µM; also: nearly all actives have a fitted effect of over 65% in size
In short: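 Human CYP3A4 dealkylates Luciferin-PPXE to luciferin, which luciferase detection converts to light. Substrate was at its KM (25uM), buffer 200mM KPO4, reaction 60 min at RT.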

[20] = MultiTox-Fluor Cytotoxicity Assay - LYMP1-001 - Live Cells (AID 947); settings: LYMP1-001 lymphoblastoid cells, live-cell protease fluorescence viability; series mostly up to 92.2 µM
[21] = Cell Viability - LYMP1-002 - Assay at 16 hr (AID 948); settings: LYMP1-002 lymphoblastoid cell viability; series mostly up to 92.2 µM
In short: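 Acute cytotoxicity is scored as a concentration-dependent fall in intracellular ATP in a human lymphoblastoid line (LYMP1-002) after 16 hr compound exposure at 37 C, measured by luciferase luminescence.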

[22] = MultiTox-Fluor Cytotoxicity Assay - LYMP1-002 - Live Cells (AID 955); settings: LYMP1-002 lymphoblastoid live-cell protease fluorescence viability; series mostly up to 46.1 µM
In short: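 In this qHTS viability format, lymphoblastoid cells (LYMP1-002, human) received compound for 16 hr at 37 C. Fluorogenic GF-AFC cleavage by viable cells was detected at 405/510 nm after 1 h at room temperature.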

[23] = MultiTox-Fluor Cytotoxicity Assay - LYMP1-002 - Dead Cells (AID 960); settings: LYMP1-002 lymphoblastoid cells, dead-cell protease fluorescence; series mostly up to 46.1 µM; also: nearly all actives have a fitted effect of over 60% in size
In short: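 Concentration-dependent increases in membrane-leaked protease activity are quantified in LYMP1-002 cells after 16 hr treatment; values are normalized against DMSO and tetraoctylammonium bromide (15 uM) controls and AC50 derived by Hill modeling.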

Chain of Cytochrome P450 3A4 (Homo sapiens) (P08684 whole entry, looked up): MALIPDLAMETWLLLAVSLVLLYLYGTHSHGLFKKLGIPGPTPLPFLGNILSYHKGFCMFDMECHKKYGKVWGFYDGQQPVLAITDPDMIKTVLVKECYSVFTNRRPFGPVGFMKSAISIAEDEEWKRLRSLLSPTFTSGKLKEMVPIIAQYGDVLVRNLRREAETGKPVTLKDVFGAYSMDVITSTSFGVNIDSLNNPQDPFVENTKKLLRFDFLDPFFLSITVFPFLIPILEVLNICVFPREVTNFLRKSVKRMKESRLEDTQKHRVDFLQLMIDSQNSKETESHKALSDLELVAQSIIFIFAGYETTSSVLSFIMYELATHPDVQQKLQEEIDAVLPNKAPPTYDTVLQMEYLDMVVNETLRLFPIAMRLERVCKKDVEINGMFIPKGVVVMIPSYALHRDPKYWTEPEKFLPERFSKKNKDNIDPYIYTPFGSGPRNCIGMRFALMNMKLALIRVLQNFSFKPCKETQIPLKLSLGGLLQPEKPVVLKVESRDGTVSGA

**Q.** Which Potency [1] does the source give for `CO[C@H]1/C=C/O[C@@]2(C)Oc3c(C)c(O)c4c(O)c(c5c(c4c3C2=O)NC2(CCN(CC(C)C)CC2)N=5)=NC(=O)/C(C)=C\C=C\[C@H](C)[C@H](O)[C@@H](C)[C@@H](O)[C@@H](C)[C@H](OC(C)=O)[C@@H]1C` here?
**A.** The Potency was over 92 µM.

**Q.** What about the Potency [2] of the same compound?
**A.** The Potency was over 92 µM.

**Q.** And the Potency [3]?
**A.** The Potency was over 92 µM.

**Q.** And the Potency [4]?
**A.** Its Potency is over 92 µM.

**Q.** And the Potency [5]?
**A.** Its Potency is “inactive”.

**Q.** And the Potency [6]?
**A.** Its Potency is 20 µM (active).

**Q.** What about the Potency [7] of the same compound?
**A.** Its Potency is “inactive”.

**Q.** And the Potency [8]?
**A.** Its Potency is “inactive”.

**Q.** And the Potency [9]?
**A.** The Potency was “inactive”.

**Q.** And the Potency [10]?
**A.** Its Potency is “inactive”.

**Q.** What about the Potency [11] of the same compound?
**A.** Its Potency is “inactive”.

**Q.** And the outcome [12]?
**A.** The outcome was “inactive”.

**Q.** What about the caspase-3 activation [13] of the same compound?
**A.** Its caspase-3 activation is 0.833%.

**Q.** What about the caspase-3 activation [14] of the same compound?
**A.** The caspase-3 activation was 2.28%.

**Q.** And the caspase-3 activation [15]?
**A.** The caspase-3 activation was -2.49%.

**Q.** And the Potency [16]?
**A.** Its Potency is “inactive”.

**Q.** What about the Potency [17] of the same compound?
**A.** The Potency was “inactive”.

**Q.** What about the outcome [18] of the same compound?
**A.** Its outcome is “inactive”.

**Q.** What about the Potency [19] of the same compound?
**A.** The Potency was “inactive”.

**Q.** And the Potency [20]?
**A.** Its Potency is “inactive”.

**Q.** What about the Potency [21] of the same compound?
**A.** The Potency was “inactive”.

**Q.** And the Potency [22]?
**A.** The Potency was “inactive”.

**Q.** And the Potency [23]?
**A.** The Potency was “inactive”.
